Hits are enriched below; roughly 2.3% of the tested compounds scored in any of these assays.
MmCpn inh: M. maripaludis TRiC chaperonin inhibition. purified Mm-Cpn ATPase, ADP Transcreener TR-FRET. Potency, µM (top dose mostly 76.9 µM), without a hit: top-dose activity, negative = inhibition, hits mostly inhibitors. 330,000 tested, 0.031% active; note: potency is the fitted concentration of half-maximal effect; % is set by controls: 0 for no effect and ±100 for the full control effect; nearly all actives have a fitted effect of over 80% in size
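Reaction buffer contained 30 mM Tris pH 7.4, 100 mM KCl, 5 mM MgCl2 and 1 mM DTT. Mm-CPN (25 nM final) hydrolysed 10 uM ATP over 30 min at 37°C; ADP was read by HTRF.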
FUS suppressor: rescues growth of FUS-expressing yeast; Potency, µM (series often up to 76.6 µM), actives largely listed as activators; S. cerevisiae FUS-expressing, growth rescue, OD600, 24 h; 390,000 tested, 0.24% active;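 note: potency is the fitted concentration of half-maximal effect; plate controls were DMSO vehicle for no effect and reference control for full effect; nearly all actives have a fitted effect of over 55% in size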
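Steps: raffinose overnight preculture; dilution to OD 0.005 in 2% galactose minimal medium; compound addition (concentration series); 24hr at 30C, 99% humidity; absorbance read at 600 nm.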
Abeta rescue: A-beta toxicity reversal in yeast | 410,000 tested, 0.063% active | yeast expressing A-beta42, growth rescue, OD600, 48 h; response scale: 0% DMSO, 100% iron-clioquinol control | Potency, µM (top dose mostly 46.1 µM), actives largely listed as activators | AID 1347071; note: potency is the fitted concentration of half-maximal effect; nearly all actives have a fitted effect of over 55% in size
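Growth rescue measured by 600 nm absorbance after 48 h yeast culture at 30 C with compound. Values normalized between DMSO and an equimolar ferric chloride plus clioquinol control.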
TDP-43 yeast inh: inhibitors of TDP-43 toxicity in yeast; 410,000 tested, 1.8% active; Potency, µM (series often up to 46.1 µM), without a hit: at the highest dose growth rescue (activation), actives largely listed as activators; TDP-43 expressing yeast growth rescue, BacTiter-Glo, 24 h; note: potency is the fitted concentration of half-maximal effect; % of control where 0% means no effect; nearly all actives have a fitted effect of over 50% in size
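Growth rescue of TDP-43-toxic yeast measured as ATP luminescence (BacTiter-Glo). Cells grown to mid-log in raffinose, induced in galactose at OD600=0.02, exposed to compound 24 hr at 30 deg C.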
CCT chaperon mod: changes cytosolic chaperonin activity; 360,000 tested, 0.3% active; purified chaperonin ATPase assay, HTRF ADP detection, 30 min; activity change, % (no concentration beside the values), hits read low; in the data active = activity change below about -30%; note: % is set by controls: 0 for no effect and ±100 for the full control effect
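ATPase activity: ADP formed was measured by HTRF Transcreener (665/615 nm ratio) after 30 min at 37 deg C with 10 uM ATP. Compounds screened at one 76 uM concentration against 40 or 20 nM TRiC in Tris pH 7.4/KCl/MgCl2/DTT buffer.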
aSyn yeast inh: rescues yeast growth from alpha-synuclein toxicity; Yeast expressing alpha-synuclein, growth rescue, BacTiter-Glo, 24 h; Potency, µM (doses to about 46.1 µM), for inactives: top-dose growth rescue (activation), most hits filed as activators; 370,000 tested, 0.14% active; AID 652106; note: potency is the fitted concentration of half-maximal effect; % of control where 0% means no effect; nearly all actives have a fitted effect of over 65% in size
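Screening used galactose-induced yeast with toxic alpha-synuclein levels, exposed to compound for 24 hr at 30 deg C. Cell growth, read with BacTiter-Glo luminescence, gave the measured signal.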
An asterisk follows results filed as active; i = inactive; ? = inconclusive; . = no result shown. Unless noted, calls come from the whole dose curve; as a rule, active = well fitted curve in the direction sought with a large enough effect; inconclusive = small, poorly fitted or top-dose-only effect, or another doubt; inactive = no such curve, though single readings can be large; an effect the other way counts as inactive or inconclusive.

SMILES	MmCpn inh	FUS suppressor	Abeta rescue	TDP-43 yeast inh	CCT chaperon mod	aSyn yeast inh
CC1CCCCC1NC(=S)NC(=O)c1cccs1 (configuration not stated)	0%	i	10µM*	27%	1	-5%
O=C1C=C(c2cccc(Cl)c2)C[C@@H](c2ccc3c(c2)OCO3)C1	-2%	i	i	?	-2	13%
COc1cccc(CN2CC(C(=O)N(C)Cc3nc(C)cs3)CCC2=O)c1 (configuration not stated)	1%	i	i	2%	-31*	6%
COc1cc(-c2coc3c(C(=O)NC4CCCCC4)cccc23)ccc1O	.	?	i	35µM*	2	-15%
CCOc1c2ccoc2nc2c(OC)c(OC)ccc12	.	i	i	21%	-1	-4%
COC(=O)c1ccc(Nc2nc(-c3ccc(C)cc3)nc3ccccc23)cc1	.	i	i	14µM*	.	.
Cc1cc(C)c2c(-n3cccc3)nn(CC#N)c2n1	-4%	i	i	13µM*	-3	16%
CCCCOc1ccc(C(=O)Oc2cc(C)[nH]c(=O)c2[N+](=O)[O-])cc1	-3%	i	i	18µM*	-1	-2%
COc1ccc(-n2c(COc3ccccc3)nnc2SCc2nc3ccccc3[nH]2)cc1	.	i	.	.	.	.
Cc1ccccc1C(=O)N(Cc1ccc(N(C)C)cc1)Cc1ccco1	.	i	i	9%	.	.
Clc1ccccc1/C=C/c1nc(-c2cccnc2)no1	1%	i	i	10µM*	-2	-4%
COc1ccc(N2C(=O)CC(SCc3ccc(Cl)cc3)C2=O)cc1 (configuration not stated)	0%	i	i	22µM*	0	12%
CC(C)(C)c1ccc(Nc2n[nH]c3ccccc23)cc1	.	?	i	35µM*	0	6%
COc1ccc(NC(=O)/C=C/c2cc(Br)ccc2OC)cc1	2%	i	i	-5%	-2	-9%
CN(C)c1nc(SCCOC(=O)Nc2ccccc2)nc(N(C)C)n1	0%	.	i	3.2µM*	-2	1%
CCCCCc1ccc(-c2ccc(=O)[nH]n2)cc1	0%	i	i	18µM*	-21	2%
COc1ccc(C=CC(=O)c2c(OC)cc(OC)c(OC)c2O)cc1	.	i	i	11%	3	-5%
COc1cccc2cc(C(=O)N3CC(C)OC(C)C3)c(=O)oc12 (configuration not stated)	-1%	i	i	4%	0	-4%
c1coc(-c2nnc3sc(C4CCCCC4)nn23)c1	-1%	i	i	18µM*	0	-15%
CS(=O)(=O)N1CCN(c2ccccc2NC(=O)Cc2ccc(Cl)cc2)CC1	0%	?	i	-2%	-32*	16%
COc1ccccc1NC(=S)N1CCN(c2cccc(C)c2C)CC1	-1%	i	?	18µM*	-1	0%
COc1cc(/C=C2\C=Cc3ccccc32)ccc1N(C)C	.	.	.	.	.	-9%
CCOc1cc(/C=C2\C(=O)ON=C2c2ccccc2)cc(Br)c1O	0%	?	i	?	1	-4%
Nc1c(C(=O)N2CCCCC2)sc(=S)n1-c1ccccc1	2%	i	i	19%	0	-19%
CCCCCCCCNc1ccc(/C=C/c2ccnc3ccccc23)cc1	.	.	.	.	.	-61%
SMILES	MmCpn inh	FUS suppressor	Abeta rescue	TDP-43 yeast inh	CCT chaperon mod	aSyn yeast inh
Cc1ccc(-c2c(NC(=O)Nc3ccc(F)cc3)nc3ncccn23)cc1	.	i	.	.	.	.
c1ccc2c(c1)CCN(c1nc3ccccc3n3cnnc13)C2	0%	i	i	35µM*	-2	-6%
COc1ccc(/C=C(\C)C(=O)c2c(C)cc(C)[nH]c2=O)cc1	.	i	i	-8%	2	-6%
Cc1csc2ncnc(N3CCN(S(=O)(=O)c4cccc(C(F)(F)F)c4)CC3)c12	0%	.	i	18µM*	1	12%
COc1ccc([N+](=O)[O-])cc1NC(=O)C(C)OC(=O)/C=C/c1ccco1 (configuration not stated)	0%	.	i	25µM*	-1	-10%
Cc1cccc(Cn2cc(COC(=O)N(C)Cc3ccccc3)nn2)c1	.	i	.	.	.	.
CC(=O)N1CCN(C(=O)c2ccc(CNC(=O)c3cccc(Br)c3)cc2)CC1	.	i	.	.	.	.
CC(c1ccccc1)N1CC[C@H]2C=CC[C@@H](C(=O)Nc3cccc(Cl)c3)[C@H]2C1=O (some centres not stated)	.	i	.	.	.	.
O=C(NC1CCCC1)c1ccccc1OCc1ccccc1	-1%	i	i	20µM*	1	6%
CC1(C(=O)Nc2ccc(Cl)c(Cl)c2)CCN1Cc1ccccc1OC(F)F (configuration not stated)	.	i	i	22µM*	0	-36%
O=S(=O)(c1cc(Br)ccc1Br)N1CCCCCC1	2%	i	i	7.9µM*	-3	4%
Cc1ccccc1C(=O)OCn1nnc2ccccc2c1=O	1%	i	i	14µM*	1	25%
O=C(O)CC1(CC(=O)Nc2ccc(Br)cc2)CCCCC1	1%	i	i	11µM*	-2	-41%
O=C1NC(c2cccc3ccccc23)Nc2ccc(Cl)cc21 (configuration not stated)	.	.	i	11µM*	1	1%
O=C(CSCc1ccc(Cl)cc1)Nc1ccc2c(c1)OCCO2	?	i	i	11µM*	-4	5%
COc1cc(NC(=O)c2ccccc2)cc(OC)c1	2%	i	i	0%	1	3.5µM*
O=C(CSc1ncnc2sc3c(c12)CCCC3)c1ccccc1	?	i	i	-2%	-1	-8%
CC1(C(=O)Nc2nc3ccccc3s2)CC1(Br)Br (configuration not stated)	3%	i	?	10µM*	-3	8%
COc1ccc(NC(=O)/C(N=Nc2cc(S(=O)(=O)Nc3ccc(OC)cc3)ccc2OC)=C(\C)O)cc1	-1%	i	i	24%	0	6%
O=C(NCc1nc2ccccc2[nH]1)C1=C[C@H](C2CCCCC2)C[C@H](OCc2ccc(CO)cc2)O1	.	20µM*	i	8%	-2	-19%
CCOC(=O)c1c(-c2ccccc2)nnn1-c1nc(OCC)nc(N2CCCCC2)n1	3%	i	i	22µM*	0	-26%
O=C(N1CCC(Cc2ccccc2)CC1)n1ncc(C(O)(c2ccccc2)c2ccccc2)n1	.	i	.	.	.	.
O=C(O)CCn1c(=O)sc2ccccc21	0%	i	i	17%	-1	6%
Cc1cc(C)c2sc(N3CCN(C(=O)C4CC4)CC3)nc2c1	.	i	i	13µM*	.	.

Screens as filed in PubChem.
